Data on 40 compounds can be found in PubChem BioAssay (Tox21).

Calls of active or inactive are those of the source. The call rests on the fitted dose curve; in most records, active means well fitted curve in the direction sought with a large enough effect in the repeat runs; inconclusive means weak or mixed curves; inactive means flat fitted curve, though single readings scatter.
On the % scale 0 is the no-effect control and ±100 the full control effect.

The test in a line: qHTS assay to test for compound auto fluorescence at 590 nm (red) in HEK293 cell free culture (AID 720683). To be noted: cell-free medium autofluorescence, Ex540/Em590 red; series mostly up to 46 µM; fluorescence, % of fluorescent control: at the top concentration. The source says: U.S. Tox21 Program National Center for Advancing Translational Sciences [NCATS] NIH Chemical Genomics Center [NCGC] U.S. Environmental Protection Agency [EPA] National Institutes of Environmental Health Sciences [NIEHS] National Toxicology Program [NTP] U.S. Food and Drug Administration [FDA] Tox21 Assay Overview: Compound auto fluorescence often interferes with screening of the compound library against various biological targets and signaling pathways. Some of these compounds may have fluorophoric properties. Such properties may interfere with the assay outputs resulting in false positives and/or negatives. To decrease such complications and ensure the compound activities are relevant in terms of biological response, the Tox21 10K compound library was screened for auto fluorescence. From the fluorophores used as reporter signals in our screening assays, the auto fluorescence equivalencies of compounds against three fluorophores have been evaluated: Triamterene, Fluorescein and Rose Bengal sodium for blue, green and red fluorescence, respectively. The fluorescence intensities were measured using Excitation/Emission wavelengths at 405/460nm, 485/535nm and 540/590nm for blue, green and red labels, respectively. This assay includes the red fluorescence data.
Tox21 Assay Protocol Summary: 5 uL of culture medium (DMEM containing 10% FBS) per well was dispensed into black wall/clear bottom 1536-well plates using a Multidrop Combi Dispenser (ThermoFisher Scientific, Waltham, MA). After 23 nL compound or DMSO vehicle was transferred into assay plate by a pintool work station (Kalypsys, San Diego, CA), fluorescence intensities in the assay plates were measured by an Envision (PerkinElmer, Shelton, CT) plate reader using three labels for measuring blue, green and red fluorescence at […] 460, 535 and 590nm respectively.
As to `C[C@]12CC[C@H]3[C@@H](CCC4=C(O)C(=O)CC[C@@H]43)[C@@H]1CC[C@@H]2OC(=O)CCC1CCCC1`, the “fluorescence, % of fluorescent control” value was 0.054% (inactive). Still for that read-out and setting: in the case of `NCC[C@H](O)C(=O)N[C@@H]1C[C@H](N)[C@@H](O[C@H]2O[C@H](CN)[C@@H](O)[C@H](O)[C@H]2N)[C@H](O[C@@H]2O[C@H](CO)[C@@H](O)[C@H]2O)[C@H]1O` it was -0.0846% [at 18.6 µM] (inactive). On to `Cc1ccccc1-n1c(C)nc2ccccc2c1=O`, for which the result was inactive. For `CCCC(=O)OC(C(Cl)(Cl)Cl)P(=O)(OC)OC` (stereo not given), the “fluorescence, % of fluorescent control” value was -0.105% (inactive). Regarding `CN[C@H]1C[C@@H](N)[C@H](O)[C@@H](O[C@@H]2O[C@H](CO)[C@H](O)[C@@H]3OC4(O[C@H]23)O[C@H](C(N)CO)[C@H](O)[C@H](O)[C@H]4O)[C@@H]1O` (stereo not given in full), the compound was classed as inactive. Turning to `C[C@]12CC[C@H]3[C@@H](CCC4=CC(=O)CC[C@@]43C)[C@@H]1CC[C@H]2O`, the “fluorescence, % of fluorescent control” value was 0.118% (inactive). Same read-out and setting: in the case of `OC(c1ccccc1)(c1ccccc1)C1CN2CCC1CC2` (stereo not given) it was 0.159% (inactive); in that of `C=C[C@H]1CN2CC[C@H]1C[C@H]2[C@H](OC(=O)OCC)c1ccnc2ccc(OC)cc12`, -0.491% (inactive); in that of `C[C@@H]1[C@@H]2Cc3ccc(O)cc3[C@@]1(C)CCN2CCc1ccccc1`, -0.506% [at 91.3 µM] (inactive). Same read-out and setting: in the case of `F/C(COc1ccc2c(c1)[nH]c1ccccc12)=C1/CN2CCC1CC2` it was 0.0958% (inactive); in that of `c1ccccc1`, -0.259% [at 91.3 µM] (inactive).

As to `CCCCNCC(O)c1ccc(O)cc1` (stereo not given), the “fluorescence, % of fluorescent control” value was 0.207% (inactive). Same read-out and setting: then `C[C@@H](CO)NC(=O)[C@@H]1C=C2c3cccc4[nH]cc(c34)C[C@H]2N(C)C1`, with -0.0328% (inactive).

Regarding `C[N+]1([O-])[C@@H]2CC[C@H]1CC(OC(=O)C(CO)c1ccccc1)C2` (stereo not given in full), the compound was called inactive.

`NCC(O)c1cccc(O)c1` (stereo not given): the “fluorescence, % of fluorescent control” value is -0.592% (inactive). The same measure, in the same setting: in the case of `CN[C@@H]1C[C@@H](c2ccc(Cl)c(Cl)c2)c2ccccc21` it was -0.0969% (inactive); in that of `CC(C)CCC(=O)O[C@H]1CC[C@H]2[C@@H]3CCC4=CC(=O)CC[C@]4(C)[C@H]3CC[C@]12C`, -0.0585% (inactive). As for `OCC(c1ccc(Cl)cc1)c1ccc(Cl)cc1`, the “fluorescence, % of fluorescent control” value is 0.145% [at 91.3 µM] (inactive). The same measure, in the same setting: in the case of `CCCCCc1cc(O)c2c(c1)OC(C)(C)c1ccc(C)cc1-2` it was 0.0134% (inactive); in that of `CC[N+](C)(CC)CCOC(=O)C(O)(c1ccccc1)c1ccccc1`, -0.271% (inactive). Turning to `O=C(O)/C=C/C(=O)O`, the compound was called inactive.

With `C1CN(P2(N3CC3)=NP(N3CC3)(N3CC3)=NP(N3CC3)(N3CC3)=N2)CCO1` (stereo not given), the “fluorescence, % of fluorescent control” value was -0.366% (inactive). For `CNC1(c2ccccc2Cl)CCCCC1=O` (stereo not given), the outcome was inactive. As for `C[C@]12CC[C@H](OS(=O)(=O)O)CC1=CC[C@@H]1[C@@H]2CC[C@]2(C)C(=O)CC[C@@H]12`, the “fluorescence, % of fluorescent control” value was 0.48% (inactive). With `CCC(N)Cc1c[nH]c2ccccc12` (stereo not given), the compound was called inactive. Turning to `S=C(S)N1CCNCC1`, the “fluorescence, % of fluorescent control” value was 0.846% (inactive). On the same count and under the same terms, then `CC(N)Cc1ccc(O)cc1` (stereo not given), with 0.147% (inactive). In the case of `CN1[C@H]2CC[C@@H]1[C@@H](C(=O)O)[C@@H](OC(=O)c1ccccc1)C2`, the compound was classed as inactive. Regarding `CCC/C=C/C=C/C(=O)O[C@H]1/C(=C/C(=O)OC)C[C@H]2C[C@H]([C@@H](C)O)OC(=O)C[C@H](O)C[C@@H]3C[C@H](OC(C)=O)C(C)(C)[C@](O)(C[C@@H]4C/C(=C/C(=O)OC)C[C@H](/C=C/C(C)(C)[C@]1(O)O2)O4)O3`, the “fluorescence, % of fluorescent control” value was -0.102% (inactive). The same measure, in the same setting: then `C[C@@H](N)C(=O)c1ccccc1`, with -0.644% [at 95.7 µM] (inactive). The same measure, in the same setting: then `C/C=C(\CC)C(=O)NC(N)=O`, with 0.161% (inactive).

For the compound `O=C1C[C@@H]2OCC=C3CN4CC[C@]56c7ccccc7N1[C@H]5[C@H]2[C@H]3C[C@H]46` (tested in a mixture with another compound), the call was inactive. On to `CNC(C)CC1CCCCC1` (stereo not given), for which the “fluorescence, % of fluorescent control” value is -0.091% (inactive). The same measure, in the same setting: in the case of `COc1ccc(OC)c(C[C@H](C)N)c1` it was -0.468% [at 95.7 µM] (inactive); in that of `CCC(=O)O[C@@](Cc1ccccc1)(c1ccccc1)[C@@H](C)CN(C)C`, 0.0163% [at 18.6 µM] (inactive); in that of `N#CC1(N2CCCCC2)CCCCC1`, -0.245% (inactive).

For the compound `O=C(CS(=O)C(c1ccccc1)c1ccccc1)NO` (stereo not given), the “fluorescence, % of fluorescent control” value is 0.289% (inactive). Still for that read-out and setting: then `C=CCN1CC[C@]23c4c5ccc(O)c4O[C@H]2[C@@H](O)C=C[C@H]3[C@H]1C5`, with -0.505% (inactive); and `CC(=O)O[C@H]1C[C@H](O[C@H]2[C@@H](O)C[C@H](O[C@H]3[C@@H](O)C[C@H](O[C@H]4CC[C@@]5(C)[C@H](CC[C@@H]6[C@@H]5C[C@@H](O)[C@]5(C)[C@@H](C7=CC(=O)OC7)CC[C@]65O)C4)O[C@@H]3C)O[C@@H]2C)O[C@H](C)[C@H]1O[C@@H]1O[C@H](CO)[C@@H](O)[C@H](O)[C@H]1O`, with -0.18% (inactive); and `Nc1ccc([N+](=O)[O-])cc1`, with 0.737% [at 91.3 µM] (inactive).
